# Only some compounds are listed: those with a hit (about 7% of all), similar ones and a draw of the others.
# JMJD2A Tudor inh: qHTS Assay for Inhibitors of JMJD2A-Tudor Domain; Lysine-specific demethylase 4A (Homo sapiens), O75164; AlphaScreen JMJD2A-Tudor / H3K4me3 peptide binding; Potency, µM (highest dose often 114 µM), for inactives: at the top dose activity change, negative = inhibition, usual class: inhibitors; 390,000 tested, 4.4% active; AID 504339, 2011; note: potency is the fitted concentration of half-maximal effect; % is set by controls: 0 for no effect and ±100 for the full control effect; nearly all actives have a fitted effect of over 50% in size
# Target sequence (O75164 whole entry, looked up, the tested form may be a part): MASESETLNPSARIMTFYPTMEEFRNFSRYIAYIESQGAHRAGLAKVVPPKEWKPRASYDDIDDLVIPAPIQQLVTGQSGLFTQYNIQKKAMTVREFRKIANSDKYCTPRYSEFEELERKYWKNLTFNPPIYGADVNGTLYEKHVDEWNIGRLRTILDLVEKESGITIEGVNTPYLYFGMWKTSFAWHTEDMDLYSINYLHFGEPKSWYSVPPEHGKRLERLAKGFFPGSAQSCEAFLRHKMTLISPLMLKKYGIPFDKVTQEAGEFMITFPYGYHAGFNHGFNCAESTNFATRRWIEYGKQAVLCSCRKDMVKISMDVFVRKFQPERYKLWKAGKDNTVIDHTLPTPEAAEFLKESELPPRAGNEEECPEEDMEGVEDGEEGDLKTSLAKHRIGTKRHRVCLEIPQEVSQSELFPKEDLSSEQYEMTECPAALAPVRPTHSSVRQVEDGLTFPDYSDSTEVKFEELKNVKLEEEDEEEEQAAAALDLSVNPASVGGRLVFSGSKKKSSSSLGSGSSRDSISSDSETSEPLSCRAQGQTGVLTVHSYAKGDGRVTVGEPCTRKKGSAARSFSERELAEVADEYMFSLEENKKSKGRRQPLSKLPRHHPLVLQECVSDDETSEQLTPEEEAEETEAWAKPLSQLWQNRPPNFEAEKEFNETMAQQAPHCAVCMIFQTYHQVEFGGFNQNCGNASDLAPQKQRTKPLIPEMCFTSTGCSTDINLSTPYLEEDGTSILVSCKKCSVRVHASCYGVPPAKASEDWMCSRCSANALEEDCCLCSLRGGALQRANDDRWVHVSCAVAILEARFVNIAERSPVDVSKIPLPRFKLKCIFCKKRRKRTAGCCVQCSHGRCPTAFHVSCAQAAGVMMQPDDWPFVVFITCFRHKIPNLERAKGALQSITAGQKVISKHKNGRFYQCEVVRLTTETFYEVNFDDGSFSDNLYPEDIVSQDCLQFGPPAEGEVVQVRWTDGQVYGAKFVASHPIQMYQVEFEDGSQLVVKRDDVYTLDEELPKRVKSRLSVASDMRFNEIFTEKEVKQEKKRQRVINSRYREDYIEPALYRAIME
# PI5P4Ka inh: qHTS for Inhibitors of phosphatidylinositol 5-phosphate 4-kinase (PI5P4K). PI5P4Kalpha enzyme, ADP-Glo luminescence, 60 min; active compounds read low. max response, %. 330,000 tested, 1.2% active; active = max response of -50% or lower; inconclusive = between -30% and -50%; inactive = -30% or higher; note: value at the top dose of about 77 µM; % is set by controls: 0 for no effect and ±100 for the full control effect
#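 qHTS, 1536-well: enzyme/substrate mix, compound by pin tool, 5 microM ATP final; RT 60 min; ADP-Glo reagents 1 (45 min) then 2 (30 min); luminescence.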
# BAZ2B inh: qHTS Assay for Inhibitors of BAZ2B | AlphaScreen BAZ2B-H3K14Ac peptide displacement | 360,000 tested, 4.4% active | Potency, µM (doses to about 114 µM), inactives show top-dose activity change, negative = inhibition, hits mostly inhibitors | Bromodomain adjacent to zinc finger domain protein 2B (Homo sapiens), Q9UIF8; note: potency is the fitted concentration of half-maximal effect; % is set by controls: 0 for no effect and ±100 for the full control effect; nearly all actives have a fitted effect of over 60% in size
#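 AlphaScreen displacement: compounds (up to 110uM) incubated 30 min at room temperature with a preformed 50 nM BAZ2B/50 nM biotinylated H3K14Ac peptide complex in PBS pH 7.4 with Tween-20. Donor and acceptor beads at 10 ug/mL final added, 20 min light-protected before reading.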
# PLK1 PBD block: qHTS for Inhibitors of PLK1-PDB (polo-like kinase 1 - polo-box domain): Primary Screen; Potency, µM, inactives show max response, negative = inhibition, hits mostly inhibitors; Plk1 PBD binding of FITC phosphopeptide, fluorescence polarization; 360,000 tested, 2.8% active; note: potency is the fitted concentration of half-maximal effect; series mostly up to about 57 µM; % is set by controls: 0 for no effect and ±100 for the full control effect; nearly all actives have a fitted effect of over 65% in size
# HP1b chromo inh: HTS for Inhibitors of HP1-beta Chromodomain Interactions with Methylated Histone Tails | 390,000 tested, 0.56% active | Chromobox protein homolog 1 (Homo sapiens), P83916 | Potency, µM (titrated, usually from 114 µM), for the others: top-dose activity change, negative = inhibition, hits mostly inhibitors | AlphaScreen HP1-beta / biotin-H3K9me3 peptide binding; note: potency is the fitted concentration of half-maximal effect; nearly all actives have a fitted effect of over 70% in size
#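 AlphaScreen: HP1-beta (50 nM) preformed 30 min with biotin-H3(1-18)K9me3 peptide (50 nM) in PBS pH 7.4, 0.01% Tween-20. Compound added for 30 min at RT, then streptavidin donor/nickel chelate acceptor beads (10 ug/mL) for 30 min.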
# GCN5L2 inh: qHTS Assay for Inhibitors of GCN5L2; GCN5L2 HAT assay, ThioGlo1 CoA-SH fluorescence; Potency, µM (titrated, usually from 58.9 µM), without a hit: at the top dose activity change, negative = inhibition, hits mostly inhibitors; 390,000 tested, 0.21% active; note: potency is the fitted concentration of half-maximal effect; % is set by controls: 0 for no effect and ±100 for the full control effect
#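 GCN5L2 (20 nM) in 50mM HEPES pH 7.5, 0.1mM EDTA, 0.01% Tween-20 preincubated 15 min with compounds at room temperature. Reaction started with H3(1-25) 75uM, acetyl-CoA 70uM, ThioGlo1 50uM; CoA-thiol fluorescence (Ex340/Em540) read at 0 and 20 min.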
# Starred values were filed as active, the others as inactive; u = inconclusive; x = no result given; [ ] = remark or other dose. Unless noted, calls come from the whole dose curve; as a rule, active = well fitted curve in the direction sought with a large enough effect; inconclusive = small, poorly fitted or top-dose-only effect, or another doubt; inactive = no such curve, though single readings can be large; an effect the other way counts as inactive or inconclusive.
SMILES,JMJD2A Tudor inh,PI5P4Ka inh,BAZ2B inh,PLK1 PBD block,HP1b chromo inh,GCN5L2 inh
O=C(O)c1nccnc1C(=O)N1CCN(c2ccccc2)CC1,u,-7.7,56.2µM*,-24.0%,24.1%,1.5%
CC(=O)N1CCc2cc(S(=O)(=O)N3CCN(S(=O)(=O)c4c(F)cccc4F)CC3)ccc21,-17.8%,x,x,x,x,x
S=c1[nH]nc(COc2ccccc2)n1/N=C/c1ccc(Br)s1,56.2µM*,-1.9,-37.8%,u,-33.0%,-18.1%
O=C(NCc1cccs1)c1nc(-c2cccs2)no1,2.6%,-3.5,1.2%,-4.2%,32.6%,-3.6%
CCOC(=O)Nc1cc2c(c(N)n1)N=C(c1ccccc1)CN2,0.0%,-67.8*,x,0.3%,57.7%,x
Cc1ccsc1C(=O)Nc1nnc(-c2ccco2)o1,-27.4%,-6.1,79.4µM*,-9.9%,50.7%,-12.4%
Clc1ccc(CN(CCCNc2ncnc(NCCCc3cnc[nH]3)n2)c2ccc(Br)cn2)cc1Cl,35.5µM*,x,x,x,x,x
Cc1ccc(C)c(NC(=O)c2ccc3c(O)c(S(=O)(=O)c4ccc(Cl)cc4)c(=O)[nH]c3c2)c1,-22.7%,x,-37.2%,x,13.3%,-6.2%
C=CS(=O)(=O)c1ccc(Oc2ccc(S(=O)(=O)C=C)cc2)cc1,-12.3%,-6.6,-3.0%,23.8µM*,9.1%,-2.7%
O=C(Nc1nnc(-c2ccccc2)s1)c1ccc(Cl)c(S(=O)(=O)N2CCOCC2)c1,x,x,9.3%,x,x,-2.1%
CCC(CC)c1nnc(NC(=O)c2ccco2)s1,-10.6%,-0.2,-18.6%,21.2µM*,-18.6%,0.0%
Cc1ccc2nc(C)c(CN3CCN(c4ccc([N+](=O)[O-])cc4Cl)CC3)n2c1,x,x,39.8µM*,x,x,-17.0%
COc1ccc(N2CC(C(=O)Nc3nnc(C4CCCCC4)s3)CC2=O)cc1 (stereo not drawn),22.4µM*,-16.0,-10.7%,29.9µM*,-3.6%,-3.0%
COc1ccc(-c2ccc3c(c2)S(=O)(=O)c2cccc(C(=O)N4CCN(C5CCCCC5)CC4)c2C3=O)cc1OC,79.4µM*,-4.1,x,1.1%,-11.2%,-5.4%
CCc1ccc(C2CC(=O)Nc3c2c(=O)n(C)c2ncnn32)cc1 (stereo not drawn),1.9%,x,-16.2%,x,7.5%,-1.9%
C=CCNC(=O)/C(C#N)=C/c1c(C)nn(-c2ccccc2)c1Cl,-13.2%,-2.2,-2.4%,-17.3%,45.5%,-0.1%
COC(=O)c1ccc(COc2cccnc2[N+](=O)[O-])cc1,-8.9%,0.5,-22.2%,-1.2%,25.1%[57 µM],-4.1%
COC(CN(C)C(=O)C1CCCN(S(=O)(=O)c2ccc3c(c2)oc(=O)n3C)C1)OC (stereo not drawn),-3.5%,-0.6,-12.3%,-6.3%,22.1%,0.2%
COc1ccc(CCNC(=O)/C(C#N)=C/c2ccc(OCC(=O)NCC3CCCO3)cc2)cc1OC (stereo not drawn),-22.3%[57.1 µM],1.7,0.2%,-21.7%,29.0%,2.3%
COc1cc(C2Oc3ccccc3C=C2[N+](=O)[O-])cc(OC)c1OC (stereo not drawn),56.2µM*,-1.9,35.5µM*,4.23µM*,-20.0%,-10.6%
O=C(O)CN1CCN(Cc2ccccc2)C1=O,-7.5%,x,5.0%,-2.7%,24.8%,-10.2%
COc1ccc(-n2cc([N+](=O)[O-])c(=O)c3ccc(Cl)cc32)cc1,-4.8%,-1.0,x,-4.6%,7.4%,x
Nc1nc2sc3c(c2cc1C(=O)N1CCOCC1)CCCC3,14.1µM*,-1.3,-38.9%,-3.0%,6.1%,-6.3%
CC(C)(C)OC(=O)NCCCCCNC(=O)c1nc[nH]c1C(=O)N1CCc2ccccc2C1,u,5.0,x,-6.1%,61.5%,-1.1%
CCOC(=O)[C@]12CCC=C1N(Cc1ccc(Cl)cc1Cl)C(=O)[C@H](CC(=O)NCCCN1CCCC1=O)C2,x,-2.1,x,-21.0%,x,x
SMILES,JMJD2A Tudor inh,PI5P4Ka inh,BAZ2B inh,PLK1 PBD block,HP1b chromo inh,GCN5L2 inh
COc1ccc(NC(=O)CCc2nnc3n(C)c(=O)c4sccc4n23)cc1Cl,-15.7%,x,0.2%,x,19.2%,-4.3%
CCN(C(=O)c1sc2nc3n(c(=O)c2c1C)CCCCC3)c1ccc(OC)cc1,79.4µM*,x,35.5µM*,x,12.6%,-11.3%
Cc1ccc(S(=O)(=O)NCCC(=O)Nc2ccc(C)cc2C(=O)c2ccccc2)cc1,50.1µM*,-13.5,-32.1%,26.7µM*,-6.9%,0.3%
CCN(CC)C(=O)c1ccc2c(c1)N(Cc1c(F)cccc1Cl)C(=O)c1ccccc1S2,-21.7%,x,x,x,23.3%,-5.7%
COc1cccc(-c2nn(-c3ccccc3)cc2CN(C)Cc2c(C)nc3ccccn23)c1,56.2µM*,14.8,-38.1%,2.9%,-27.9%,-14.4%
Cc1ccc(-n2c(-c3cccc(C)c3)n[nH]c2=S)cc1,20µM*,x,-27.8%,-8.8%,-7.9%,0.1%
CCN(C(=O)CSc1nnc(COc2ccccc2F)n1N)c1c(N)n(Cc2ccccc2)c(=O)[nH]c1=O,-14.5%,3.5,x,0.3%,15.8%,x
Cc1sc2nc(CC(=O)NN)[nH]c(=O)c2c1C,-10.0%,-8.4,0.2%,16.8µM*,-9.2%,-3.3%
COc1cc(CNCc2ccc(C(=O)O)cc2)ccc1OCc1ccc(F)cc1,-19.9%,-0.9,4.3%,-12.5%,19.7%,-2.3%
COc1ccc(Br)cc1S(=O)(=O)N1CCCC1,u,u,6.4%,2.99µM*,u,-2.2%
CC1CCCCN1C(=O)CN1C(=O)CSc2ccc(S(=O)(=O)N3CCOCC3)cc21 (stereo not drawn),-32.9%,-14.9,-2.4%,u,-21.0%,-0.8%
COc1cccc(/C=N/NC(=O)CC(=O)NCCc2ccc(OC)c(OC)c2)c1,u,x,10.2%,26.7µM*,-16.8%,-22.1%
COc1ccccc1CN1CCC2(CC1)CCN(C(=O)c1ccco1)CC2,x,x,x,x,x,-2.6%
COc1cc(C)ccc1OCCOc1c(C)cccc1Cl,86.9%,17.1,112.4%,0.7%,206.8%,-4.9%
COC(=O)c1c(-c2cccnc2)csc1NC(=O)c1cc(C)on1,-23.9%,x,-15.6%,6.7µM*,-19.8%,-10.2%
CCc1c(C)sc(NC(=O)C2CCCO2)c1C#N (stereo not drawn),-25.2%[57.1 µM],-16.5,-1.6%,23.8µM*,u,-5.8%
CCOc1ccc(NS(=O)(=O)c2ccc3c(c2)N(C(C)=O)CC3)cc1,-4.8%,7.4,-13.8%,-6.3%,13.8%,0.2%
Cc1ccc(NC(=O)NC(=O)CN2CCC(C(N)=O)CC2)c(C)c1,0.7%,2.1,8.6%,-19.9%,26.8%,2.9%
